Several values for one entry are separate records, joined by “and”; a condition that tells them apart may be missing. Identical values can stand only once. Records with an inconclusive call do not appear. Some structures have more than one record in an assay (separate samples or runs), and their calls can disagree. Activity calls are given as the source filed them. Calls follow the shape of the dose curve; as a rule, active = well fitted curve in the direction sought with a large enough effect in the repeat runs; inconclusive = weak or mixed curves; inactive = no such curve, though single readings can be large; an effect the other way counts as inactive or inconclusive.
Tests used:
[1] = A CellTox Green Cytotoxicity Assay to monitor cytotoxicity in HEK293 cells - 40 hour (AID 1224871); also: nearly all actives have a fitted effect of over 45% in size; also: potency is read from the fitted curve at half-maximal effect
Procedure, shortened: (§1)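 HEK293 cells, 600/well, were preincubated 5 hours and then exposed to compounds at 37 C for up to 40 hours. A cell-impermeant cyanine dye staining dead-cell DNA was read by fluorescence at 0, 8, 16, 24, 32 and 40 h time points.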

[2] = qHTS RealTime-Glo MT Cell Viability Assay in HEK293 cells - 16 hour (AID 1224872); also: nearly all actives have a fitted effect of over 50% in size; also: potency is read from the fitted curve at half-maximal effect; as to activity change, negative = cytotoxicity: top concentration of the series differs between compounds
Procedure, shortened: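 Reads taken at 0, 8, 16, 24, 32 and 40 h from the same wells. HEK293 cells (600/well) carried RealTime-Glo reagents from seeding, with compound added after a 5 h settle at 37 C.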

[3] = qHTS RealTime-Glo MT Cell Viability Assay in HepG2 cells - 8 hour (AID 1224873); also: nearly all actives have a fitted effect of over 55% in size
Procedure, shortened: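 HepG2 cells (600/well) mixed with RealTime-Glo MT reagent, settled 5 h at 37 C/5% CO2 before compound addition. Nonlytic NanoLuc luminescence from viable-cell prosubstrate reduction read repeatedly during 40 h treatment at 37 C.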

[4] = A CellTox Green Cytotoxicity Assay to monitor cytotoxicity in HEK293 cells - 24 hour (AID 1224875); also: nearly all actives have a fitted effect of over 45% in size; also: potency is read from the fitted curve at half-maximal effect; as to activity change: series mostly up to about 77 µM
Procedure, shortened: as §1

[5] = A CellTox Green Cytotoxicity Assay to monitor cytotoxicity in HepG2 cells - 24 hour (AID 1224878); also: nearly all actives have a fitted effect of over 45% in size; also: potency is read from the fitted curve at half-maximal effect
Procedure, shortened: (§2)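 HepG2 cells, 600/well, preincubated 5 h with CellTox Green dye, then exposed to Tox21 compounds in DMSO at 37 C for up to 40 h. Dead-cell DNA fluorescence read at the indicated time point.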

[6] = A CellTox Green Cytotoxicity Assay to monitor cytotoxicity in HepG2 cells - 40 hour (AID 1224879); also: nearly all actives have a fitted effect of over 40% in size; also: potency is read from the fitted curve at half-maximal effect
Procedure, shortened: as §2

[7] = qHTS RealTime-Glo MT Cell Viability Assay in HEK293 cells - 0 hour (AID 1224880); also: top concentration of the series differs between compounds; nearly all actives have a fitted effect of over 45% in size
Procedure, shortened: (§3)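 600 cells/well were plated with the nonlytic NanoLuc/prosubstrate reagent, pre-incubated 5 h, then given 23 nL of compound in DMSO. Incubation at 37 C for 40 h, with luminescence from viable-cell-reduced substrate read repeatedly from 0 h.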

[8] = qHTS RealTime-Glo MT Cell Viability Assay in HEK293 cells - 40 hour (AID 1224874); settings: RealTime-Glo luminescence; max response: stronger effect = lower value; also: nearly all actives have a fitted effect of over 50% in size; also: potency is read from the fitted curve at half-maximal effect
Procedure, shortened: as §3

[9] = A CellTox Green Cytotoxicity Assay to monitor cytotoxicity in HepG2 cells - 16 hour (AID 1224876); also: nearly all actives have a fitted effect of over 45% in size; also: potency is read from the fitted curve at half-maximal effect
Procedure, shortened: as §2

[10] = qHTS RealTime-Glo MT Cell Viability Assay in HepG2 cells - 32 hour (AID 1224877); also: nearly all actives have a fitted effect of over 55% in size; also: potency is read from the fitted curve at half-maximal effect
Procedure, shortened: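 HepG2 suspension premixed with RealTime-Glo reagents is plated at 600 cells per well and left 5 h at 37 C/5% CO2. Compounds in DMSO then go in, and bioluminescence reflecting viable cell number is recorded over 40 h.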
% is scaled to controls: 0 for no effect and ±100 for the full control effect.

O=C(N[C@H]1N=C(c2ccccc2F)c2cccc3c2N(CC3)C1=O)c1cc2ccccc2[nH]1
inactive: Potency [1] | Potency [2] | Potency [3] | Potency [4] | Potency [5] | Potency [6] | Potency [7]

N#Cc1c[nH]cc1-c1cccc2c1OC(F)(F)O2
inactive: Potency [1] | Potency [3] | Potency [4] | Potency [9] | Potency [5] | Potency [7]
active: Potency [8] 6.16 µM | Potency [6] 13.8 µM

CC(=O)[O-].CC(=O)[O-].O.O.O.[Pb+2]
inactive: Potency [1] | Potency [3] | max response [8] -1.15% | Potency [9] | Potency [5] | Potency [6] | Potency [7]

CC(C)(C)c1ccc(OP(=O)(Oc2ccccc2)Oc2ccccc2)cc1
inactive: Potency [1] | Potency [3] | Potency [4] | Potency [9] | Potency [10] | Potency [5] | Potency [6] | Potency [7]

CC(C)c1c(CN(C)C(C)Cc2ccccc2)n(C)n(-c2ccccc2)c1=O (stereo not drawn)
inactive: Potency [1] | Potency [3] | Potency [4] | Potency [9] | Potency [10] | Potency [5] | Potency [6] | Potency [7]

CCOC(=O)Cc1ccccc1
inactive: Potency [1] | Potency [2] | max response [8] 17.4% | Potency [4] | Potency [10] | Potency [5] | Potency [6] | Potency [7]

CC[N+]1(CC)CCC(OC(=O)C(O)(c2ccccc2)c2ccccc2)C1 (stereo not drawn)
inactive: Potency [1] | Potency [2] | Potency [4] | Potency [9] | Potency [5] | Potency [6] | Potency [7]

CCCCC/C=C\C/C=C\C/C=C\C/C=C\CCCC(=O)NCC(=O)O
inactive: Potency [1] | Potency [2] | Potency [4] | Potency [9] | Potency [10] | Potency [5] | Potency [6]

CCCCN(CCCC)C(=S)S
inactive: Potency [1] | Potency [2] | max response [8] -4.16% | Potency [4] | Potency [10] | Potency [7]

S=C=Nc1ccccc1
inactive: Potency [1] | Potency [2] | max response [8] -7.14% | Potency [9] | Potency [5] | Potency [6] | Potency [7]

CN1CCc2cc(Cl)c(O)cc2[C@H]2c3ccccc3CC[C@@H]21
inactive: Potency [1] | Potency [3] | Potency [4] | Potency [9] | Potency [10] | Potency [5] | Potency [6] | Potency [7]

N#Cc1c2ccccc2cc2ccccc12
inactive: Potency [1] | Potency [2] | max response [8] -9.07% | Potency [9] | Potency [5] | Potency [7]

O=C(N[C@@H]1N=C(c2ccccc2F)c2cccc3c2N(CC3)C1=O)c1cc2ccccc2[nH]1
inactive: Potency [2] | max response [8] -2.71% | Potency [7]
active: Potency [1] 6.01 µM | Potency [4] 5.35 µM | Potency [5] 21.3 µM | Potency [6] 9.52 µM

CCC1COC(Cn2cncn2)(c2ccc(Cl)cc2Cl)O1 (stereo not drawn)
inactive: Potency [1] | Potency [3] | Potency [4] | Potency [9] | Potency [10] | Potency [5] | Potency [7]

CN1C(=O)[C@@H](NC(=O)c2cc3ccccc3[nH]2)N=C(c2ccccc2)c2ccccc21
inactive: Potency [1] | Potency [2] | Potency [4] | Potency [9] | Potency [10] | Potency [5] | Potency [6] | Potency [7]

COP(=O)(OC)O/C(=C\Cl)c1cc(Cl)c(Cl)cc1Cl
inactive: Potency [1] | Potency [2] | Potency [4] | Potency [9] | Potency [7]

O.O.O.O.O.O.O.O=S(=O)([O-])[O-].[Co+2]
inactive: Potency [1] | Potency [2] | Potency [4] | Potency [10] | Potency [5] | Potency [6] | Potency [7]

Clc1ccc(C(Cl)(Cl)Cl)cc1Cl
active: Potency [1] 33.9 µM | Potency [2] 33.9 µM | Potency [8] 33.9 µM | Potency [4] 33.9 µM | Potency [5] 47.9 µM | Potency [6] 47.9 µM
inactive: Potency [7]

C[C@@H]1CC2=CC(=O)CC[C@@H]2[C@H]2CC[C@@]3(C)[C@@H](CC[C@]3(C)O)[C@@H]21
inactive: Potency [1] | Potency [3] | Potency [4] | Potency [9] | Potency [10] | Potency [5] | Potency [6] | Potency [7]

C=CC(=C)C
inactive: Potency [1] | Potency [2] | Potency [4] | Potency [9] | Potency [10] | Potency [5] | Potency [6] | Potency [7]

C[C@H]1[C@H](c2ccc(Cl)cc2)SC(=O)N1C(=O)NC1CCCCC1
active: Potency [2] 38.9 µM | Potency [8] 43.6 µM
inactive: Potency [1] | Potency [9] | Potency [10] | Potency [5] | Potency [6] | Potency [7]

CCOP(=S)(NC(C)C)Oc1ccccc1C(=O)OC(C)C (stereo not drawn)
inactive: Potency [1] | Potency [3] | Potency [4] | Potency [9] | Potency [5]
active: Potency [6] 38.9 µM

[Cl][Hg][c]1ccccc1
inactive: Potency [7]
active: Potency [1] 1.23 µM | Potency [2] 1.38 µM | Potency [8] 1.1 µM | Potency [4] 2.19 µM | Potency [5] 3.47 µM | Potency [6] 2.19 µM

CC(C)C(Nc1ccc(C(F)(F)F)cc1Cl)C(=O)OC(C#N)c1cccc(Oc2ccccc2)c1 (stereo not drawn)
inactive: Potency [1] | Potency [3] | max response [8] -20.4% | Potency [4] | Potency [9] | Potency [5] | Potency [6] | Potency [7]

c1ccc(N=NNc2ccccc2)cc1
active: Potency [1] 45.2 µM and 43.6 µM | Potency [4] 50.7 µM | Potency [6] 49 µM
inactive: Potency [2] | max response [8] -3.75% | Potency [10] | Potency [7]

C1=CCC=C1
inactive: Potency [1] | Potency [2] | Potency [5] | Potency [6] | Potency [7]

COC(=O)c1ccccc1S(=O)(=O)NC(=O)Nc1nc(C)nc(OC)n1
inactive: Potency [1] | Potency [2] | Potency [9] | Potency [5] | Potency [6] | Potency [7]

ClCBr
inactive: Potency [1] | Potency [2] | max response [8] 7.13% | Potency [9] | Potency [5] | Potency [6] | Potency [7]

O=S1OCC2C(CO1)C1(Cl)C(Cl)=C(Cl)C2(Cl)C1(Cl)Cl (stereo not drawn)
inactive and 54.9 µM (active): Potency [10]
inactive: Potency [7]
active: Potency [1] 49 µM and 54.9 µM | Potency [2] 19.5 µM and 38.9 µM | Potency [8] 21.9 µM and 38.9 µM | Potency [9] 48.9 µM | Potency [5] 48.9 µM | Potency [6] 54.9 µM

c1ccc2nc(N3CCNCC3)ccc2c1
inactive: Potency [1] | Potency [2] | max response [8] -17.1% | Potency [4] | Potency [10] | Potency [5] | Potency [7]

CCC(OC(C)=O)C(CC(C)NC)(c1ccccc1)c1ccccc1 (stereo not drawn)
active: Potency [1] 62.2 µM | Potency [2] 49.4 µM | Potency [8] 49.4 µM | Potency [9] 62.2 µM | Potency [10] 62.2 µM | Potency [5] 55.4 µM | Potency [6] 55.4 µM

CCNS(=O)(=O)C(F)(F)C(F)(F)C(F)(F)C(F)(F)C(F)(F)C(F)(F)C(F)(F)C(F)(F)F
inactive: Potency [1] | Potency [2] | max response [8] 23.4% | Potency [4] | Potency [5] | Potency [6] | Potency [7]

O=S1(=O)OCC2C(CO1)C1(Cl)C(Cl)=C(Cl)C2(Cl)C1(Cl)Cl (stereo not drawn)
active: Potency [1] 49 µM | Potency [2] 19.5 µM | Potency [8] 21.9 µM
inactive: Potency [4] | Potency [9] | Potency [5] | Potency [7]

CO/N=C(\C(=O)OC)c1ccccc1CO/N=C(\C)c1cccc(C(F)(F)F)c1
inactive: Potency [3] | Potency [4] | Potency [9] | Potency [10] | Potency [5] | Potency [6] | Potency [7]
active: Potency [1] 6.92 µM | Potency [8] 6.16 µM

CSSC
active: Potency [6] 7.86 µM
inactive: Potency [1] | Potency [2] | Potency [4] | Potency [9] | Potency [10] | Potency [5] | Potency [7]

CCCCC(CC)COC(=O)OOC(C)(C)C (stereo not drawn)
inactive: Potency [1] | Potency [2] | max response [8] 0.0606% | Potency [9] | Potency [5] | Potency [6] | Potency [7]

Oc1cccc(Cl)c1Cl
inactive: Potency [1] | Potency [3] | Potency [4] | Potency [9] | Potency [10] | Potency [5] | Potency [6] | Potency [7]

CC(C)NCC(O)c1ccccc1Cl (stereo not drawn)
inactive: Potency [1] | Potency [2] | Potency [4] | Potency [9] | Potency [10] | Potency [5] | Potency [6] | Potency [7]

CC(=O)[O-].CC(=O)[O-].CC(=O)[O-].[Sb+3]
inactive: cytotoxicity increase [1] 2.55% [at 2.72 µM] | activity change, negative = cytotoxicity [2] 1.77% [at 2.72 µM] | cytotoxicity increase [9] -16% [at 2.72 µM] | activity change, negative = cytotoxic [10] 8.41% [at 2.72 µM] | cytotoxicity [5] -19.2% [at 2.72 µM] | cytotoxicity increase [6] -22.4% [at 2.72 µM] | activity change, negative = cytotoxicity [7] -11.8% [at 2.72 µM]

c1cc[n+]2c(c1)-c1cccc[n+]1CC2
inactive: Potency [1] | Potency [2] | Potency [4] | Potency [10] | Potency [5] | Potency [6] | Potency [7]
